In article PMC9838217, “Structure of SALL4 zinc finger domain reveals link between AT-rich DNA binding and Okihiro syndrome” one finds binding signal data, which are given here for 30 sequences.

Test in all cases: HT-SELEX; high values mean tight binding
Holding throughout (settings): protein: recombinant; vector His6-GST; dsDNA, one strand shown

In one assay the target is T1, SALL4 ZFC4 WT (HT-SELEX) (Mus musculus, UniProt Q8BX22 870-940).
T1 sequence: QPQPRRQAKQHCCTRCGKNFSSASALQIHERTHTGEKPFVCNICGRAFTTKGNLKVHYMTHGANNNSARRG
The gist of the method: (§1)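 A 100 µl reaction of 10 mM Tris–HCl pH 7.5, 50 mM NaCl, poly(dI-dC) and DTT held purified recombinant mouse SALL4 zinc finger cluster 4 (residues 870–940, 1 µg) and library DNA (1.5 µg first cycle, 200 ng later) for 10 min at room temperature. Complexes captured on Ni2+ beads were washed, PCR-amplified and reselected for up to 6 cycles, in triplicate, then MiSeq-sequenced and scanned for 6-mers. Binding signal is the read fraction of each canonical k-mer expressed as fold change over the initial random library.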

For assay [1], the target named is T2, SALL4 ZFC4 R900W (HT-SELEX) (Mus musculus, UniProt Q8BX22 870-940, R900W).
T2 sequence: T1 sequence with R31W
Put shortly: as §1

Assay [2] concerns the target T3, SALL4 ZFC4 G921D (HT-SELEX) (Mus musculus, UniProt Q8BX22 870-940, G921D).
T3 sequence: T1 sequence with G52D
The gist of the method: as §1

Positions count from the first letter of the chain named.

For AATCTC, the binding signal in the assay with SALL4 ZFC4 WT (HT-SELEX) is 1.38 ± 0.0549 fold-change vs cycle 0; in assay [1] it was 1.5 ± 0.0336 fold-change vs cycle 0; in assay [2], 1.43 ± 0.0651 fold-change vs cycle 0.

As to ATAGTA, the binding signal came out at 2.1 ± 0.131 fold-change vs cycle 0 with SALL4 ZFC4 WT (HT-SELEX), 2.08 ± 0.149 fold-change vs cycle 0 in assay [1] and 1.83 ± 0.209 fold-change vs cycle 0 in assay [2].

ATAAAT: the binding signal came out at 4.06 ± 0.373 fold-change vs cycle 0 with SALL4 ZFC4 WT (HT-SELEX), 2.56 ± 0.158 fold-change vs cycle 0 in assay [1] and 2.19 ± 0.239 fold-change vs cycle 0 in assay [2].

Take CAGACG: the binding signal with SALL4 ZFC4 WT (HT-SELEX) was 0.352 ± 0.0274 fold-change vs cycle 0; in assay [1] it was 0.442 ± 0.0268 fold-change vs cycle 0; in assay [2] it was 0.571 ± 0.085 fold-change vs cycle 0.

For CCAGAC, the binding signal with SALL4 ZFC4 WT (HT-SELEX) is 0.368 ± 0.0286 fold-change vs cycle 0; in assay [1] it was 0.471 ± 0.0141 fold-change vs cycle 0; in assay [2] it was 0.553 ± 0.0511 fold-change vs cycle 0.

As to CACCAG, the binding signal in the assay with SALL4 ZFC4 WT (HT-SELEX) stood at 0.43 ± 0.0196 fold-change vs cycle 0; in assay [1], 0.526 ± 0.014 fold-change vs cycle 0; in assay [2], 0.606 ± 0.0242 fold-change vs cycle 0.

As for GGTACC, the binding signal in the assay with SALL4 ZFC4 WT (HT-SELEX) turned out to be 0.421 ± 0.0151 fold-change vs cycle 0; in assay [1], 0.521 ± 0.0308 fold-change vs cycle 0; in assay [2] it was 0.608 ± 0.0352 fold-change vs cycle 0.

Turning to CAATAC, the binding signal in the assay with SALL4 ZFC4 WT (HT-SELEX) is 1.22 ± 0.0144 fold-change vs cycle 0; in assay [1] it was 1.3 ± 0.0388 fold-change vs cycle 0; in assay [2], 1.29 ± 0.0522 fold-change vs cycle 0.

For ACCTAC, the results for the binding signal (with SALL4 ZFC4 WT (HT-SELEX); in assay [1]; in assay [2]) were 0.796 ± 0.0505 fold-change vs cycle 0, 0.908 ± 0.0415 fold-change vs cycle 0 and 0.957 ± 0.0179 fold-change vs cycle 0, respectively.

TCTCAA: the binding signal with SALL4 ZFC4 WT (HT-SELEX) amounted to 1.28 ± 0.029 fold-change vs cycle 0; in assay [1], 1.413 ± 0.011 fold-change vs cycle 0; in assay [2], 1.34 ± 0.061 fold-change vs cycle 0.

Regarding TAAAGA, the binding signal with SALL4 ZFC4 WT (HT-SELEX) is 2.04 ± 0.114 fold-change vs cycle 0; in assay [1], 2.15 ± 0.111 fold-change vs cycle 0; in assay [2] it was 1.82 ± 0.201 fold-change vs cycle 0.

With ACAGTA, the binding signal was determined as 1.35 ± 0.0516 fold-change vs cycle 0 in the assay with SALL4 ZFC4 WT (HT-SELEX), 1.47 ± 0.111 fold-change vs cycle 0 in assay [1] and 1.37 ± 0.127 fold-change vs cycle 0 in assay [2].

Consider ACAAAG, for which the binding signal worked out at 1.19 ± 0.0417 fold-change vs cycle 0 with SALL4 ZFC4 WT (HT-SELEX), 1.36 ± 0.0499 fold-change vs cycle 0 in assay [1] and 1.3 ± 0.0198 fold-change vs cycle 0 in assay [2].

For the sequence AATTCG, the binding signal in the assay with SALL4 ZFC4 WT (HT-SELEX) is 0.945 ± 0.024 fold-change vs cycle 0; in assay [1], 1.008 ± 0.0043 fold-change vs cycle 0; in assay [2] it was 1.07 ± 0.0346 fold-change vs cycle 0.

As for CAACTC, the binding signal with SALL4 ZFC4 WT (HT-SELEX) came to 0.778 ± 0.0269 fold-change vs cycle 0; in assay [1], 0.92 ± 0.0298 fold-change vs cycle 0; in assay [2], 0.994 ± 0.018 fold-change vs cycle 0.

Take GTATGA: the binding signal is 1.51 ± 0.0577 fold-change vs cycle 0 with SALL4 ZFC4 WT (HT-SELEX), 1.49 ± 0.0331 fold-change vs cycle 0 in assay [1] and 1.38 ± 0.0706 fold-change vs cycle 0 in assay [2].

For the sequence AGGACG, the binding signal worked out at 0.361 ± 0.014 fold-change vs cycle 0 with SALL4 ZFC4 WT (HT-SELEX), 0.462 ± 0.00636 fold-change vs cycle 0 in assay [1] and 0.558 ± 0.0296 fold-change vs cycle 0 in assay [2].

Turning to GACATC, the binding signal with SALL4 ZFC4 WT (HT-SELEX) stood at 0.75 ± 0.0336 fold-change vs cycle 0; in assay [1], 0.879 ± 0.011 fold-change vs cycle 0; in assay [2], 0.967 ± 0.0135 fold-change vs cycle 0.

Turning to AATCAT, the binding signal came to 2.57 ± 0.14 fold-change vs cycle 0 with SALL4 ZFC4 WT (HT-SELEX), 2.12 ± 0.0633 fold-change vs cycle 0 in assay [1] and 1.93 ± 0.164 fold-change vs cycle 0 in assay [2].

AAATCC: the binding signal worked out at 1.19 ± 0.0372 fold-change vs cycle 0 with SALL4 ZFC4 WT (HT-SELEX), 1.27 ± 0.0238 fold-change vs cycle 0 in assay [1] and 1.24 ± 0.0539 fold-change vs cycle 0 in assay [2].

Consider ATTGGC, for which the binding signal with SALL4 ZFC4 WT (HT-SELEX) worked out at 0.461 ± 0.0252 fold-change vs cycle 0; in assay [1] it was 0.5 ± 0.0137 fold-change vs cycle 0; in assay [2] it was 0.665 ± 0.0716 fold-change vs cycle 0.

Consider ACATAA, for which the binding signal in the assay with SALL4 ZFC4 WT (HT-SELEX) came to 2.21 ± 0.177 fold-change vs cycle 0; in assay [1], 1.96 ± 0.0742 fold-change vs cycle 0; in assay [2], 1.75 ± 0.158 fold-change vs cycle 0.

With ACTCTA, the binding signal with SALL4 ZFC4 WT (HT-SELEX) amounted to 1.37 ± 0.0421 fold-change vs cycle 0; in assay [1], 1.48 ± 0.0703 fold-change vs cycle 0; in assay [2], 1.43 ± 0.113 fold-change vs cycle 0.

As to AATACT, the binding signal came to 2.02 ± 0.117 fold-change vs cycle 0 in the assay with SALL4 ZFC4 WT (HT-SELEX), 1.99 ± 0.126 fold-change vs cycle 0 in assay [1] and 1.82 ± 0.161 fold-change vs cycle 0 in assay [2].

Consider CACTTC, for which the results for the binding signal (with SALL4 ZFC4 WT (HT-SELEX); in assay [1]; in assay [2]) were 0.777 ± 0.0329 fold-change vs cycle 0, 0.925 ± 0.0515 fold-change vs cycle 0 and 0.946 ± 0.0498 fold-change vs cycle 0, respectively.

For the sequence TACTAA, the figures for the binding signal (with SALL4 ZFC4 WT (HT-SELEX); in assay [1]; in assay [2]) were 2.076 ± 0.0175 fold-change vs cycle 0, 2.12 ± 0.0758 fold-change vs cycle 0 and 1.87 ± 0.135 fold-change vs cycle 0, respectively.

On to AGAGGG, for which the binding signal with SALL4 ZFC4 WT (HT-SELEX) was determined as 0.489 ± 0.0115 fold-change vs cycle 0; in assay [1], 0.556 ± 0.0501 fold-change vs cycle 0; in assay [2], 0.655 ± 0.0298 fold-change vs cycle 0.

On to AATTGG, for which the values for the binding signal (with SALL4 ZFC4 WT (HT-SELEX); in assay [1]; in assay [2]) were 1.07 ± 0.0351 fold-change vs cycle 0, 1.15 ± 0.0596 fold-change vs cycle 0 and 1.19 ± 0.036 fold-change vs cycle 0, respectively.

Take AATCAC: the binding signal with SALL4 ZFC4 WT (HT-SELEX) worked out at 1.31 ± 0.0497 fold-change vs cycle 0; in assay [1], 1.46 ± 0.03 fold-change vs cycle 0; in assay [2], 1.42 ± 0.0791 fold-change vs cycle 0.

As to TAACAA, the figures for the binding signal (with SALL4 ZFC4 WT (HT-SELEX); in assay [1]; in assay [2]) were 2.11 ± 0.116 fold-change vs cycle 0, 2.02 ± 0.138 fold-change vs cycle 0 and 1.81 ± 0.153 fold-change vs cycle 0, respectively.
